Reference: PubChem BioAssay (NCATS)
Where “and” joins values, the source holds several entries; their conditions need not be identical. Equal entries are not always repeated. Inconclusive results are not listed. Calls of active or inactive are those of the source. Calls follow the shape of the dose curve; as a rule, active = well fitted curve in the direction sought with a large enough effect; inconclusive = small, poorly fitted or top-dose-only effect, or another doubt; inactive = no such curve, though single readings can be large; an effect the other way counts as inactive or inconclusive.

Experiments:
[1] = biological target: Cytochrome P450 3A7 (Homo sapiens) (UniProt P24462); experiment: Cytochrome P450 family 3 subfamily A member 7 (CYP3A7) small molecule antagonists: luciferase biochemical qHTS assay (AID 1963596); also: % is scaled to controls: 0 for no effect and ±100 for the full control effect; nearly all actives have a fitted effect of over 40% in size
Chain of Cytochrome P450 3A7 (Homo sapiens) (P24462 whole entry, looked up): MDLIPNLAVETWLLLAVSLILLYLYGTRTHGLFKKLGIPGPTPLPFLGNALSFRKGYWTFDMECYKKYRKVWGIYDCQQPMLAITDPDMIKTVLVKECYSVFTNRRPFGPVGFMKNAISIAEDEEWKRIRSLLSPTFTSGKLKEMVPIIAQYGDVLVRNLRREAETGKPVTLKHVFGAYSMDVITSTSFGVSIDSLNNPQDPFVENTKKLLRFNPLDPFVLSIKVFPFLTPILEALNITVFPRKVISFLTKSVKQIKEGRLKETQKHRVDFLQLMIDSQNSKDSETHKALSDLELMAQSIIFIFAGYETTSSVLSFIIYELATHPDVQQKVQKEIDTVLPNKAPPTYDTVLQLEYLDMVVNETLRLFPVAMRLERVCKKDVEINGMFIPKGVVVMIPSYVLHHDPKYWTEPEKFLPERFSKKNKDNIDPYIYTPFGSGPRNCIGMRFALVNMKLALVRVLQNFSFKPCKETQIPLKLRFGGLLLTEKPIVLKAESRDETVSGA
Procedure, shortened: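 Recombinant CYP3A7 P450-Glo luminescent assay: enzyme-proluciferin substrate mix preincubated with compound 10 min at room temperature, reaction started with NADPH regeneration system for 1 h. Luciferin detected by luminescence; ketoconazole as positive control.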

[2] = Viability qHTS for spleen associated tyrosine kinase inhibitor (SYKi) drug resistant MV4-11 cells (AID 1963824); also: nearly all actives have a fitted effect of over 35% in size; also: potency is read from the fitted curve at half-maximal effect
Procedure, shortened: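 SYK-inhibitor-resistant MV4-11 AML cells were seeded at 500 per well onto compound and cultured 72 hours (37 °C, 5% CO2). CellTiter-Glo was then added, and after 10 min at room temperature, luminescence gave viability.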

[3] = Quantitative highthroughput screen to assess conditional lethalithy of NOMO1 cells grown in RPMI1640 with untreated serum (RPMI+s) (AID 1963876); also: nearly all actives have a fitted effect of over 35% in size; also: potency is read from the fitted curve at half-maximal effect;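 as to Viability: 100% = DMSO wells and 0% = empty wells without cells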
Procedure, shortened: (§1)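 Each medium arm—HPLM with 10% dialyzed FBS, or RPMI1640 with 5 mM glucose and 10% untreated or dialyzed FBS—was screened against an 11-point, 3-fold compound titration for 48 h at 37 °C, with CellTiter-Glo luminescence as endpoint.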

[4] = Quantitative highthroughput screen to assess conditional lethalithy of NOMO1 cells grown in RPMI1640 with dialyzed fetal bovine serum (RPMI+ds) (AID 1963877); also: nearly all actives have a fitted effect of over 30% in size; also: potency is read from the fitted curve at half-maximal effect;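 as to Viability: series mostly up to about 46 µM; 100% = DMSO control wells and 0% = empty wells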
Procedure, shortened: as §1

[5] = Quantitative highthroughput screen to assess conditional lethalithy of P12 Ichikawa cells grown in Human Plasma-Like Medium with dialyzed fetal bovine serum (HPLM+ds) (AID 1963879); conditions: Potency: viability; also: nearly all actives have a fitted effect of over 35% in size; also: potency is read from the fitted curve at half-maximal effect; as to Viability: series mostly up to about 46 µM
Procedure, shortened: as §1

[6] = Quantitative highthroughput screen to assess conditional lethalithy of P12 Ichikawa cells grown in RPMI1640 with dialyzed fetal bovine serum (RPMI+ds) (AID 1963880); conditions: Potency: P12-Ichikawa viability;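 also: 100% = DMSO wells and 0% = empty wells on each plate; nearly all actives have a fitted effect of over 35% in size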
Procedure, shortened: as §1

[7] = Quantitative highthroughput screen to assess conditional lethalithy of P12 Ichikawa cells grown in RPMI1640 with untreated serum (RPMI+s) (AID 1963881); conditions: Potency: viability; also: nearly all actives have a fitted effect of over 35% in size; also: potency is read from the fitted curve at half-maximal effect;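 as to Viability: series mostly up to about 46 µM; 100% = DMSO wells and 0% = empty wells without cells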
Procedure, shortened: as §1

[8] = Quantitative highthroughput screen to assess conditional lethalithy of SEM cells grown in Human Plasma-Like Medium with dialyzed fetal bovine serum (HPLM+ds) (AID 1963882); also: nearly all actives have a fitted effect of over 35% in size; also: potency is read from the fitted curve at half-maximal effect; as to Viability: series mostly up to about 46 µM
Procedure, shortened: as §1

[9] = Quantitative highthroughput screen to assess conditional lethalithy of SEM cells grown in RPMI1640 with unreated serum (RPMI+s) (AID 1963883); also: nearly all actives have a fitted effect of over 35% in size; also: potency is read from the fitted curve at half-maximal effect;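 as to Viability: 100% = DMSO wells and 0% = empty wells without cells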
Procedure, shortened: as §1

[10] = Cellular viability qHTS for adrenocortical cancer (ACC) cell line SW-13 (AID 1963989); conditions: SW-13 ACC cells viability, CellTiter-Glo, 48 h; activity (max response): stronger effect = lower value; also: nearly all actives have a fitted effect of over 65% in size; also: potency is read from the fitted curve at half-maximal effect;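 as to activity (max response): cells grown in serum-free medium with ITS supplement; % is scaled to controls: 0 for no effect and ±100 for the full control effect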
Procedure, shortened: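 Viability was read as CellTiter-Glo luminescence after 48 h compound treatment (up to 46 uM final) of SW-13 cells grown serum-free; titration curves were fit with a four-parameter logistic model to give IC50 and efficacy.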

[11] = Cellular viability qHTS for adrenocortical cancer (ACC) cell line NCI-H295R (AID 1963990); also: nearly all actives have a fitted effect of over 60% in size; also: potency is read from the fitted curve at half-maximal effect
Procedure, shortened: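 CellTiter-Glo ATP luminescence, read 48 h after compound addition, measured viability of NCI-H295R adrenocortical cells grown serum-free with ITS. Final concentrations spanned up to 46 uM. Data normalized to DMSO and doxorubicin, fitted for IC50 and maximal response.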

[12] = Quantitative highthroughput screen to assess conditional lethalithy of SEM cells grown in RPMI1640 with dialyzed fetal bovine serum (RPMI+ds) (AID 1963884); also: nearly all actives have a fitted effect of over 35% in size; also: potency is read from the fitted curve at half-maximal effect;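 as to Viability: series mostly up to about 46 µM; 100% = DMSO control wells and 0% = empty wells without cells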
Procedure, shortened: as §1

[13] = Quantitative highthroughput screen to assess conditional lethalithy of NOMO1 cells grown in Human Plasma-Like Medium with dialyzed fetal bovine serum (HPLM+ds) (AID 1963878); also: nearly all actives have a fitted effect of over 35% in size; also: potency is read from the fitted curve at half-maximal effect;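 as to Viability: 100% = DMSO wells and 0% = empty wells on each plate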
Procedure, shortened: as §1

Cc1cc(CS(=O)(=O)c2ccccc2)cc(OCc2ccc(CN3CCCC3CO)cc2)c1 (stereo not drawn)
active: Potency [2] 14.6 µM
inactive: Potency [1]

COc1nc(C)nc(Cl)c1NC1=NCCN1
inactive: Potency [1] | Potency [2] | Potency [3] | Potency [4] | Potency [5] | Potency [6] | Potency [7] | Potency [8] | Potency [9] | activity (max response) [10] -1.64% | Potency [11]

CCCCc1ccc2nc(NC(=O)OC)[nH]c2c1
inactive: Potency [1]
active: Potency [2] 0.118 µM | Potency [7] 83.3 nM | Potency [9] 59 nM | Potency [12] 41.8 nM | Potency [10] 51.7 nM and 282 nM | Potency [11] 103 nM and 224 nM

CCCNC(=O)Nc1ccc(Oc2ncnc3cc(OC)c(OC)cc23)cc1Cl
active: Potency [2] 0.517 µM
inactive: Potency [1] | Potency [3] | Potency [4] | Potency [13] | Potency [5] | Potency [6] | Potency [7] | activity (max response) [10] -6.45% | Potency [11]

Cc1c(F)cc2c(=O)c(C(=O)O)cn3c2c1CCC3C (stereo not drawn)
inactive: Potency [1] | Potency [2] | activity (max response) [10] -2.48%

CNC(=O)c1ccc(-c2cnc3ncc(Cc4ccc5ncccc5c4)n3n2)cc1F
inactive: Potency [1] | Potency [3] | Potency [4] | Potency [13] | Potency [5] | Potency [6] | Potency [7] | Potency [8] | Potency [9] | Potency [12] | activity (max response) [10] 0.555% | Potency [11]
active: Potency [2] 2.06 µM

O=c1cc(N2CCN(c3cccc(C(F)(F)F)c3)CC2)[nH]c(=O)n1C1CCCCC1
inactive: Potency [1] | Potency [2]

Nc1ncn([C@H]2C[C@H](O)[C@@H](CO)O2)c(=O)n1
inactive: Potency [1] | activity (max response) [10] -13% and -6.12% | Potency [11]
active: Potency [2] 4.68 µM | Potency [8] 2960 nM | Potency [9] 2640 nM

COc1ccccc1OCC(O)COC(N)=O (stereo not drawn)
inactive: Potency [1] | Potency [2] | Potency [4] | Potency [6] | Potency [7] | Potency [8] | Potency [9] | Potency [12] | activity (max response) [10] -1.45% | Potency [11]

Cn1ccc2cc3c(cc21)CCN3C(=O)Nc1cccnc1
inactive: Potency [1] | Potency [2] | Potency [3] | Potency [4] | Potency [13] | activity (max response) [10] -12.5% and 11.5% | Potency [11]

COc1ccc(CC2c3cc(OC)c(OC)cc3CC[N+]2(C)CCC(=O)OCCCCCOC(=O)CC[N+]2(C)CCc3cc(OC)c(OC)cc3C2Cc2ccc(OC)c(OC)c2)cc1OC (stereo not drawn)
inactive: Potency [1] | viability [5] 93.9% [at 5.15 µM] | viability [6] 106% [at 5.15 µM] | viability [7] 89.9% [at 5.15 µM] | activity (max response) [10] -11.7%
active: Potency [2] 18.6 µM | Potency [3] 3680 nM | Potency [4] 4630 nM | Potency [13] 1640 nM

Cc1ccc(C(=O)Nc2ccc(S(=O)(=O)O)c3cc(S(=O)(=O)O)cc(S(=O)(=O)O)c23)cc1NC(=O)c1cccc(NC(=O)Nc2cccc(C(=O)Nc3cc(C(=O)Nc4ccc(S(=O)(=O)O)c5cc(S(=O)(=O)O)cc(S(=O)(=O)O)c45)ccc3C)c2)c1
active: Potency [4] 8330 nM
inactive: Potency [1] | Potency [2] | Potency [3] | activity (max response) [10] -19.9% and 5.07% | Potency [11]

CS(=O)c1ccc(-c2nc(-c3ccc(F)cc3)c(-c3ccncc3)[nH]2)cc1 (stereo not drawn)
active: Potency [2] 20.6 µM | Potency [3] 6790 nM | Potency [4] 6790 nM | Potency [13] 6050 nM | Potency [5] 9590 nM | Potency [7] 7620 nM | Potency [8] 7620 nM | Potency [9] 2410 nM | Potency [12] 5400 nM
inactive: Potency [1] | Potency [11]

O=C(NCC(=O)N1CCCC1)Nc1ccc2cnccc2c1
inactive: Potency [1] | activity (max response) [10] -10.6%
active: Potency [2] 8.2 µM

O=c1c(O)c(-c2ccc(O)cc2O)oc2cc(O)cc(O)c12
inactive: Potency [1] | Potency [2] | Potency [3] | activity (max response) [10] 14.7% | Potency [11]

CN(C)C/C=C/C(=O)Nc1ccc(C(=O)Nc2cccc(Nc3ncc(Cl)c(-c4c[nH]c5ccccc45)n3)c2)cc1
active: Potency [2] 10.3 nM and 18.6 nM | Potency [3] 331 nM | Potency [4] 263 nM | Potency [13] 263 nM | Potency [5] 331 nM | Potency [7] 331 nM | Potency [8] 209 nM | Potency [9] 186 nM | Potency [12] 166 nM | Potency [11] 562 nM
inactive: Potency [1]

CCN(CC)CCCC(C)Nc1nc(C)cc(Nc2ccc3nc(C)cc(N)c3c2)n1 (stereo not drawn)
inactive: Potency [1] | Potency [3] | Potency [4] | Potency [13] | Potency [5] | Potency [6] | Potency [7] | Potency [8] | Potency [9] | Potency [12] | Potency [11]
active: Potency [2] 16.6 µM
